# Data from ChEMBL document CHEMBL4513216, “Probing the Open Global Health Chemical Diversity Library for Multistage-Active Starting Points for Next-Generation Antimalarials” (ACS Infect Dis, 2020).
# Out of some 68,000 compounds screened, about 2,700 (4%) showed an effect of 50% or more. This excerpt belongs to a sample that is enriched for strong results.
# Tested on: Plasmodium berghei
# Assay: Screen against P. berghei liver stage (PbLuc), transformed with Luciferase, at 2uM
# Format: functional, HepG2
# Conditions: tested at 2 uM
row,SMILES,INHIBITION [%]
1,CC(C)C[C@H](N)c1nnc(SCC(N)=O)o1,31.02
2,CN1CCN(C(=O)[C@H]2CC[C@@H]3[C@@H](CCN3Cc3nccs3)O2)CC1,1.78
3,CN(Cc1ccncc1)C1CC2(CCN(c3ncc(F)cn3)CC2)C1,-20.67
4,Cc1cccc(CN2C[C@@H]3COC[C@]3(CNC(=O)c3cccn3C)C2)n1,-26.91
5,CC(C)(C)C(O)CCNC(=O)c1ccc(F)cc1Cl (stereo not given),-9.71
6,CCOCC1CN(c2ccncn2)Cc2cnn(CC)c21 (stereo not given),32.69
7,Cc1n[nH]c(C)c1CCCNCc1cn(CCC(N)=O)c2ccccc12,42.2
8,CC(C)C(=O)N1CC2(CCN(CC(C)(C)C)CC2)C1,50.72
9,O=C(NC[C@H]1C[C@@H]2CN(C(=O)c3ccno3)C[C@@H]2O1)C1CCC1,55.52
10,CCc1ccc(CN2CCC3(CC2)C(=O)N(C)CCN3CC)cc1,47.42
11,Cc1cnc(N2CC3(CCN(Cc4cccnc4)C3)C2)nc1,9.53
12,CN(Cc1ccoc1)C(=O)CN1C(=O)OC(C)(C)C1=O,0.85
13,CC(C)c1noc(OCC(=O)N(C)C(C)C)n1,-6.48
14,O=C(Cc1cccs1)NCC1(O)CCSCC1,52.85
15,CC(Cn1cccn1)NCCCc1nc(-c2cccs2)no1 (stereo not given),21.39
16,Cc1ccn2ncc(C(=O)N3CCCC(n4cccn4)C3)c2n1 (stereo not given),5.52
17,CCN1CCN(Cc2ccnc(-c3cccnc3)n2)CC1,15.58
18,CC(C)OC(=O)N1CCCCC1CCn1cccn1 (stereo not given),29.71
19,O=C(NC1CCCN(c2ccccc2Cl)C1)c1nc(=O)[nH][nH]1 (stereo not given),8.05
20,O=C(NCCC1COc2ccccc2O1)c1ccc(N2CC(O)C2)nc1 (stereo not given),13.19
21,COCCn1/c(=N\C(=O)CN(C)S(C)(=O)=O)sc2cc(C)ccc21,29.19
22,Cc1ccc(C2COCCN2C(=O)c2ccc(F)c(F)c2)o1 (stereo not given),70.24
23,CCc1ccc(C(=O)NCCNc2ncccn2)cc1,56.02
24,Cc1ccc(C(=O)NCCCN(C)S(C)(=O)=O)cc1-n1cccc1,-5.68
25,Cc1ccccc1NC(=O)N1CCN(Cc2noc(C3CC3)n2)CC1,71.93
26,Cc1cnn(CCNCc2nc(-c3ccccc3Cl)no2)c1,73.05
27,O=C(NCCNc1cnccn1)N1CCCC1,-12.31
28,CC(C)c1ccc(OCC(=O)N(C)C)cc1,-32.48

row,SMILES,INHIBITION [%]
1,O=C(c1ccsc1)N1CCC2(CCN(Cc3ccccn3)C2=O)C1 (stereo not given),57.85
2,CCc1ccc(CCC(=O)N2CCOCC2c2ncon2)cc1 (stereo not given),-45.23
3,CN(Cc1ccc(F)cc1)CC1(O)CCN(C(=O)c2ccsc2)C1 (stereo not given),47.4
4,COc1cccc(CN(Cc2ccco2)Cc2cnc(C)n2C)c1,-4.04
5,Cc1cccc(CN2CC3(CCN(C4CCOC4)CC3)OCC2=O)n1 (stereo not given),15.98
6,CN1CCOC[C@H]1c1nc(-c2ccncc2)c[nH]1,28.45
7,CCc1cnc(C)nc1NCCN1CCCCCC1,7.08
8,C=C(C)CNC1CCCN(Cc2noc(C3CC3)n2)C1 (stereo not given),-36.58
9,CC(C)NS(=O)(=O)c1cc(C(=O)O)cc(-c2ccccc2CO)c1,76.6
10,Cc1noc(-c2ccnc(Oc3cccc(CN4CCCC4)c3F)c2)n1,43.15
11,CC(C(=O)Nc1ccc(N2CCCCC2)nc1)n1ccnc1 (stereo not given),-34.5
12,CN1CCC(c2n[nH]c(=O)n2-c2cccc(Cl)c2)CC1,-8.16
13,CC(C(=O)NCCc1cccs1)N1CCC(n2ccnc2)CC1 (stereo not given),-22.69
14,Cc1cnn(C2CN(CCOc3ccc(C#N)cc3)C2)c1,-22.06
15,c1coc(CN2CCn3c(COCC4CC4)nnc3C2)c1,-0.24
16,CC(C)(C)n1nc(C2CC2)cc1C(=O)NC1CCN(CC(N)=O)CC1,40.97
17,COc1ncccc1CN1CC[C@@]2(O)CCN(C(=O)C3CCC3)C[C@H]2C1,27.85
18,Cc1cncc(C(=O)N2CCCC(O)(CN3CCCC3)C2)c1 (stereo not given),-22.01
19,COc1ccc(OC)c(CN2CCN(Cc3cscn3)CC2)c1,1.3
20,O=C([C@H]1COC[C@H]2CN(C3CCOCC3)C[C@H]21)N1CCCO1,-17.39
21,CCC(=O)N1CCCC(C(=O)c2cnn(-c3ccc(F)cc3)c2N)C1 (stereo not given),-4.78
22,COc1ccnc(N2CCN(CC(=O)N3CCOCC3)CC2)n1,-2.9
23,NC(=O)c1ccc(OCCCN2C[C@H](C3CC3)[C@@H](N)C2)cc1,9.56
24,CCCc1n[nH]c(C2CN(CCCS(C)(=O)=O)CCO2)n1 (stereo not given),2.1
25,O[C@@H]1C[C@@H](c2nc(-c3ccccc3)no2)N(C2CCOCC2)C1,16.47
26,O=S(=O)(NCCCn1cncn1)c1ccc2c(c1)OCCCO2,-56.09
27,Cc1nc(CN2CCC(c3nc4cc(Cl)ccc4o3)CC2)oc1C,29.16
